High-throughput results (PubChem BioAssay)
A selection: hits, their analogues and other compounds. The true share with any hit is near 10%.
HP1b binding inh = HTS for Inhibitors of HP1-beta Chromodomain Interactions with Methylated Histone Tails | Chromobox protein homolog 1 (Homo sapiens), P83916 | AlphaScreen HP1-beta / biotin-H3K9me3 peptide binding | Potency, µM (series often up to 114 µM), for inactives: at the highest dose activity change, negative = inhibition, most hits filed as inhibitors | hit rate 0.56% among 390,000; further: nearly all actives have a fitted effect of over 70% in size
Target sequence (P83916 whole entry, looked up): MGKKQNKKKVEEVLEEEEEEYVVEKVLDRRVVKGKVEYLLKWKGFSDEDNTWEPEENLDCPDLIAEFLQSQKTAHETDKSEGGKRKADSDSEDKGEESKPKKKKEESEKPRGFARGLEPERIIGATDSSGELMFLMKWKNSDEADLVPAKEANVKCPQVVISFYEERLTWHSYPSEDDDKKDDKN
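AlphaScreen: HP1-beta (50 nM) preformed 30 min with biotin-H3(1-18)K9me3 peptide (50 nM) in PBS pH 7.4, 0.01% Tween-20. Compound added for 30 min at RT, then streptavidin donor/nickel chelate acceptor beads (10 ug/mL) for 30 min.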
GLS inh = qHTS for Inhibitors of Glutaminase (GLS); Glutaminase kidney isoform, mitochondrial (Homo sapiens), O94925; GLS enzymatic activity, qHTS titration; Potency, µM (doses to about 45.5 µM), for the others: at the highest dose activity change, negative = inhibition, most hits filed as inhibitors; hit rate 0.21% among 410,000; AID 624170, 2012; further: on the % scale 0 is the no-effect control and ±100 the full control effect
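Compounds were pin-transferred onto hKGA, after which L-glutamine (1 mM solution) and a detection mix of glutamate oxidase, HRP and Amplex Red were added. Initial and 30 min RT fluorescence reads were collected.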
JMJD2A Tudor inh = qHTS Assay for Inhibitors of JMJD2A-Tudor Domain; Lysine-specific demethylase 4A (Homo sapiens), O75164; AID 504339, 2011; AlphaScreen JMJD2A-Tudor / H3K4me3 peptide binding; Potency, µM (top dose mostly 114 µM), for inactives: at the highest dose activity change, negative = inhibition, hits mostly inhibitors; hit rate 4.4% among 390,000; further: on the % scale 0 is the no-effect control and ±100 the full control effect; nearly all actives have a fitted effect of over 50% in size
BAZ2B block = qHTS Assay for Inhibitors of BAZ2B. Bromodomain adjacent to zinc finger domain protein 2B (Homo sapiens), Q9UIF8. AID 504333, 2011. Potency, µM (highest dose often 114 µM), inactives show at the highest dose activity change, negative = inhibition, hits mostly inhibitors. AlphaScreen BAZ2B-H3K14Ac peptide displacement. hit rate 4.4% among 360,000; further: on the % scale 0 is the no-effect control and ±100 the full control effect; nearly all actives have a fitted effect of over 60% in size
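AlphaScreen luminescence quantifies BAZ2B engagement of H3K14Ac peptide; the protein and biotinylated peptide are both at 50 nM final, buffer PBS pH 7.4 with 0.01% Tween-20, all steps at room temperature.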
L3MBTL1 block = qHTS Assay for the Inhibitors of L3MBTL1. Lethal(3)malignant brain tumor-like protein 1 (Homo sapiens), Q9Y468. hit rate 0.66% among 230,000. Potency, µM (titrated, usually from 57.1 µM), for the others: at the highest dose activity, negative = inhibition, usual class: inhibitors. AlphaScreen L3MBTL1–H3K9me1 peptide binding; further: on the % scale 0 is the no-effect control and ±100 the full control effect; nearly all actives have a fitted effect of over 60% in size
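First, the protein-peptide complex forms for 30 min at room temperature (L3MBTL1 50 nM, biotinylated H3K9me1 peptide 75 nM). Next, compounds are pin-transferred and incubated 30 min. Finally, AlphaScreen beads are added and read after 30 min.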
G9a inh = qHTS Assay for Inhibitors of Histone Lysine Methyltransferase G9a; Histone-lysine N-methyltransferase EHMT2 (Homo sapiens), Q96KQ7; G9a H3K9 monomethylation, AlphaScreen, 2 h; Potency, µM (top dose mostly 102 µM), for inactives: at the top dose activity, negative = inhibition, hits mostly inhibitors; hit rate 8.8% among 350,000; AID 504332, 2011; further: on the % scale 0 is the no-effect control and ±100 the full control effect; nearly all actives have a fitted effect of over 75% in size
Target sequence (Q96KQ7 913-1193 limits assumed): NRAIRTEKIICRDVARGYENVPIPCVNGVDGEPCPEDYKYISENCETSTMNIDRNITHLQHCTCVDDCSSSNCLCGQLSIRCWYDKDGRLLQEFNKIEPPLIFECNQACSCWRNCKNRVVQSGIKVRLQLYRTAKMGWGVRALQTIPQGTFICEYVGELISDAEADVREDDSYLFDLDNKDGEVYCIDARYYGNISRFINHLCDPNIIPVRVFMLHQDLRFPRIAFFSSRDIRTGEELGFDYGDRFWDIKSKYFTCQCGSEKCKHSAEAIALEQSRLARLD
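Compounds were preincubated with 20 nM G9a for 15 min, after which biotinylated H3K9 peptide (500 nM) and SAM (20 uM) started a 2 h room-temperature reaction. Monomethylated product was quantified by antibody-based AlphaScreen chemiluminescence.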
* = called active by the depositor; ? = inconclusive; . = no result given; ! = repeats disagree; [ ] = dose if it differs, or a comment. The call rests on the fitted dose curve; in most records, active means well fitted curve in the direction sought with a large enough effect; inconclusive means small, poorly fitted or top-dose-only effect, or another doubt; inactive means no such curve, though single readings can be large; an effect the other way counts as inactive or inconclusive. Potency means the concentration at half of the fitted maximal effect.

SMILES | HP1b binding inh | GLS inh | JMJD2A Tudor inh | BAZ2B block | L3MBTL1 block | G9a inh
O=C1NC(=S)N/C1=C\c1ccccc1OCc1ccc(C(=O)O)cc1 | -8% | -7% | 79µM* | -1% | 5% | .
CC(C)NC[C@@H](O)COc1ccc(CCOCC2CC2)cc1 | . | . | . | . | . | 4%[21.5 µM]
Cc1ccc(Nc2nc(COC(=O)COc3ccc(C=O)cc3)cs2)cc1 | -1% | 7% | ? | -37% | -8% | -13%[59 µM]
O=c1cnnc(N/N=C/c2cccs2)[nH]1 | 16%[57 µM] | 4% | -28% | 79µM* | . | .
Cc1ccc2nc(-c3cccs3)c(Nc3c(C)cccc3C)n2c1 | 37% | 1% | -25% | -26% | . | -20%[59 µM]
COc1ccc(Cl)cc1-c1ccc(C(=O)O)s1 | . | . | . | . | . | 6%
Cc1nnc(NC(=O)c2nc(S(=O)(=O)Cc3ccccc3)ncc2Cl)s1 | 29%[57 µM] | 4% | 32µM* | 50µM*! | . | 40µM*
Nc1ccc(N2CCN(C(=O)c3cccs3)CC2)cc1 | -14% | 10% | -7% | ? | . | 1.4µM*
CCCCOc1cccc(C(=O)N(Cc2ccc(N(C)C)cc2)C2CCS(=O)(=O)C2)c1 (stereo unspecified) | ? | 19% | 56µM* | -19% | . | 28%[59 µM]
CCOC(=O)c1cccc(NC(=O)Nc2ccc3c(c2)N(C)C(=O)c2ccccc2S3)c1 | 10% | 8% | -27% | -11% | . | ?
O=C(O)c1cccc2c1C(=O)c1ccc(-c3ccc(Cl)c(C(F)(F)F)c3)cc1S2(=O)=O | 15% | -4% | 79µM* | ? | -2% | 16%[2.33 µM]
C=CCn1c(SCC(=O)NCC2CCCO2)nc2scc(-c3ccco3)c2c1=O (stereo unspecified) | -7% | -3% | -29% | ? | ? | ?
COC(=O)C1=C[C@@H](C(=O)OC)C2C3=C(C(=O)[C@]2(C)NC(=O)c2ccccc2)[C@H](C)n2c(=O)n(C)c(=O)n2[C@@H]3C1 (stereo partly specified) | 21% | . | -8% | . | . | .
COc1cccc(Cn2cc(C(=O)c3ccc(Cl)cc3)c(=O)c3ccccc32)c1 | 20% | -1% | -27% | -19% | . | -4%[59 µM]
CCCCCCCCCCCCCCC[C@@H](O)[C@H](CO)NC(C)=O | . | . | . | . | . | 17%[59 µM]
O=C(NC1CC1)c1ccc(Cn2c(SCc3ccccc3F)nc3cccnc32)cc1 | 29% | 8% | 4% | -11% | . | 1%[59 µM]
Cn1c(NN)nc2ccccc2c1=O | 41% | -10% | -2% | -23% | -3% | 50µM*
CCn1c(CC(=O)Nc2cccc(OC)c2)nnc1SCC(=O)N1CCN(c2ccccc2)CC1 | 6% | 6% | -25% | -28% | 24%[11.4 µM] | 13µM*
CCc1ccc2oc(-c3cccc(NC(=O)c4ccc(N5CCC(C)CC5)c([N+](=O)[O-])c4)c3)nc2c1 | 5% | -2% | -26% | -34% | . | -33%[59 µM]
C/C(=N\NC(=O)c1cc(-c2ccco2)nc2ccccc12)c1cccnc1 | 44% | 9% | -21% | -15% | -9% | 40µM*
O=C(CSc1nc2scc(-c3ccco3)c2c(=O)n1-c1ccccc1)NCC1CCCO1 (stereo unspecified) | 3% | . | ? | 35µM* | ? | 8.9µM*
O=C(CN1CCCCC1)N/N=C/c1ccc(Cl)cc1Cl | 16% | 1% | -17% | 12% | 5% | .
Cc1ccc(OCCSc2nc3ccccc3n2CC(=O)N2CCOCC2)cc1 | 35% | 4% | -31% | ? | . | -17%[59 µM]
NS(=O)(=O)c1ccc(NC(=O)CN2CCc3ccccc32)cc1 | 36% | 0% | -4% | -3% | . | .
CSc1cccc(NC(=O)c2ccc3c(c2)c(C)c(C)n3Cc2ccc(F)cc2)c1 | 15% | -3% | -32% | -13% | . | -6%[59 µM]
SMILES | HP1b binding inh | GLS inh | JMJD2A Tudor inh | BAZ2B block | L3MBTL1 block | G9a inh
Cc1c(CNCCCc2ccccc2)c(C(=O)O)c(C)n1Cc1ccc(Cl)cc1 | -5% | 11% | ? | ? | . | -2%[59 µM]
Cc1c(C#N)c(O)n(CCO)c(=O)c1N=Nc1ccc2c(c1)COC2=O | -18% | 2% | -34% | -18% | . | 50µM*
Cc1ccc(NC(=S)c2nc3ccccc3s2)cc1 | ? | 9% | ? | 8.9µM* | ? | 22µM*
COc1ccc(CNC(=O)c2ccc3c(c2)nc2n3CCC(C)C2)c(OC)c1 (stereo unspecified) | 12%[57 µM] | -14% | -19% | -4% | . | -3%[59 µM]
CCC(C)NC(=O)C1CCN(CCCc2ccccc2)CC1 (stereo unspecified) | -28% | -13% | 10µM* | 50µM* | 6% | 14µM*
Cc1cc2c(cc1Cl)C(c1ccccc1C)CC(=O)O2 (stereo unspecified) | . | . | . | . | . | 86%
S=C(Nc1ccccc1)N1N=C(c2cccs2)CC1c1cccs1 (stereo unspecified) | -15% | ? | 20µM* | -16% | -9% | .
Cc1cc(C)n(C(=O)CSc2nc3ccccc3o2)n1 | 31% | 2% | -9% | 17% | -1% | 79µM*
CCOC(=O)CSc1nsc(SCC(=O)OCC)c1C#N | 95% | 3% | 21% | 36% | -11% | 4%[59 µM]
CCN(CC)C(=O)Cn1cc(C(=O)C(=O)N2CCN(c3ccc(OC)cc3)CC2)c2ccccc21 | 7% | 30% | -19% | -34% | . | 50µM*
Cc1ccc(NC2=C/C(=N/S(=O)(=O)c3cccs3)c3ccccc3C2=O)cc1C | -17% | 16% | -24% | ? | -11% | 0%[59 µM]
COc1ccc2cc1Oc1cc3c(cc1OC)CC[N+](C)(C)C3Cc1ccc(cc1)Oc1c(OC)c(OC)cc3c1C(C2)[N+](C)(C)CC3 (stereo unspecified) | . | -2% | . | . | . | ?
Cc1ccc(OCCn2ccnc2)c(C)c1 | 33% | -12% | -25% | -37% | . | 71µM*
Cc1ccc(Sc2c([N+](=O)[O-])ncn2C)cc1 | 6% | 1% | -5%[57.1 µM] | 2%[57.1 µM] | -13% | 50%
Cn1nnnc1SCCCNCc1cc(Br)ccc1OCc1ccccc1F | 5% | -12% | -25% | -10% | . | -29%[59 µM]
COc1ccc(N2CCN(C3=CC(=O)N(c4cccc(Cl)c4)C3=O)CC2)cc1 | ? | -7% | ? | 11µM* | 0% | ?
COc1cc(NC(=O)C2C3C=CC(C3)C2C(=O)O)c(OC)cc1Cl (stereo unspecified) | 19% | 9% | -18% | 0% | -7% | 11µM*
O=C(NC(=S)NCc1ccccc1)c1ccccc1 | 30% | 2% | -22% | -25% | -6% | 45µM*
Cc1ccc(Nc2nc(C3CC3)cs2)cc1 | . | . | . | -5% | 8% | 40µM*
